From PubChem BioAssay (NCATS)
Values joined by “and” are separate entries in the source; they are usually repeats but may differ in a detail not shown here. Equal values may be shown once. Results filed as inconclusive are left out. Active and inactive are the calls of the source. Calls come from the whole dose curve; as a rule, active = well fitted curve in the direction sought with a large enough effect; inconclusive = small, poorly fitted or top-dose-only effect, or another doubt; inactive = no such curve, though single readings can be large; an effect the other way counts as inactive or inconclusive.

How the values were obtained:
[1] = system: Hek293T; experiment: Primary qHTS to identify gynecologic anti-cancer compounds using libraries of approved drugs and bioactive compounds (AID 1345084); conditions: Gynecologic cancer cell panel viability, ATPlite luminescence, 48 h, control line for the selectivity index; series mostly up to 57.5 µM; note: nearly all actives have a fitted effect of over 55% in size
In short: (§1)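 Five-point cytotoxicity, 48 h drug exposure at 37 C, 5% CO2, on cells seeded 16 h beforehand. ATP content read by ATPlite luminescence.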

[2] = system: OV90; experiment: as above; conditions: Gynecologic cancer cell panel viability, ATPlite luminescence, 48 h; series mostly up to 57.5 µM
In short: as §1

[3] = system: PA-1; experiment: as above; conditions: Gynecologic cancer cell panel viability, ATPlite luminescence, 48 h; series mostly up to 57.5 µM
In short: as §1

[4] = system: SKOV3; experiment: as above; conditions: Gynecologic cancer cell panel viability, ATPlite luminescence, 48 h; series mostly up to 57.5 µM
In short: as §1

[5] = system: Tov-21-G; experiment: as above; conditions: Gynecologic cancer cell panel viability, ATPlite luminescence, 48 h; series mostly up to 57.5 µM
In short: as §1

[6] = system: Tov112D; experiment: as above; conditions: Gynecologic cancer cell panel viability, ATPlite luminescence, 48 h; series mostly up to 57.5 µM
In short: as §1

[7] = Drug repurposing screens with cells derived from glioblastoma tumor samples (AID 1345199); conditions: GBM patient neurospheres viability, ATP luminescence, 48 h; note: nearly all actives have a fitted effect of over 40% in size; for activity, negative = cell killing: % is set by controls: 0 for no effect and ±100 for the full control effect
In short: (§2)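 Four patient lines of CD133+ GBM neurospheres were screened at several concentrations; hits were retested in those lines plus three slower-growing GBM lines, using 48-hour treatment and ATP-based viability.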

[8] = system: JEG-3; experiment: Primary qHTS to identify gynecologic anti-cancer compounds using libraries of approved drugs and bioactive compounds (AID 1345084); conditions: Gynecologic cancer cell panel viability, ATPlite luminescence, 48 h; series mostly up to 57.5 µM; note: nearly all actives have a fitted effect of over 55% in size
In short: as §1

[9] = system: astro; experiment: Drug repurposing screens with cells derived from glioblastoma tumor samples (AID 1345199); conditions: viability, ATP luminescence, 48 h; series mostly up to 45.9 µM; note: nearly all actives have a fitted effect of over 40% in size; for activity, negative = cell killing: % is set by controls: 0 for no effect and ±100 for the full control effect
In short: as §2

[10] = qHTS assay to identify inhibitors of the type 1 interferon - major histocompatibility complex class I in skeletal muscle: Counter screen cell viability and HiBit confirmation (AID 1347412); conditions: iHSKM muscle cells + IFN-b, HiBiT or CellTiter-Glo, 24 h; Potency: HiBiT; Viability, at 45.9 µM (top of the series); note: nearly all actives have a fitted effect of over 60% in size
In short: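 CRISPR HLA-B*08:01-HiBit immortalized human myoblasts (C25cl48) stimulated with 4 ng/ml IFN-beta and compounds (12-point 1:3, top 46 uM final) for 24 h at 37 C. Duplicate plates read by HiBit lytic luminescence or CellTiter Glo ATP.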

[11] = at 46.1 µM (top of the series), tumour line C
[12] = at 45.9 µM (top of the series), tumour line B
[13] = at 45.9 µM (top of the series), tumour line D
Potency is the fitted concentration of half-maximal effect.

CCN1/C(=C/C=C/c2sc3ccccc3[n+]2CC)Sc2ccccc21
active: Potency [1] 2 µM | Potency [2] 2.24 µM | Potency [3] 1.41 µM | Potency [4] 0.126 µM | Potency [5] 0.891 µM | Potency [6] 3.16 µM

O=c1[nH]c(=O)n([C@H]2C[C@H](O)[C@@H](CO)O2)cc1F
active: Potency [2] 7.94 µM | Potency [4] 7.94 µM | Potency [6] 1 µM | Potency ([7]; tumour line A) 0.891 µM
inactive: Potency [1] | activity, negative = cell killing [7, 11] -17.1%

Nc1nc(Cl)nc2c1ncn2[C@@H]1O[C@H](CO)[C@@H](O)[C@@H]1F
active: Potency [8] 11.2 µM | Potency [2] 0.398 µM | Potency [3] 1.26 µM | Potency [6] 0.316 µM | Potency [9] 10 µM

O=C(CCCN1CC=C(n2c(=O)[nH]c3ccccc32)CC1)c1ccc(F)cc1
inactive: Potency [1] | Potency [8] | Potency [5] | Potency [6] | activity, negative = cell killing [7, 12] -17.1% | activity, negative = cell killing [7, 13] -15% | activity, negative = cell killing [7, 11] -24.6% | Potency [9]
active: Potency ([7]; tumour line A) 10 µM

CN1CCN(CCC(=O)N2c3ccccc3Sc3ccc(C(F)(F)F)cc32)CC1
inactive: Potency [9]
active: Potency [2] 15.8 µM

CCN(CC)CCOc1ccc2c(c1)C(=O)c1cc(OCCN(CC)CC)ccc1-2
inactive: Potency [9]
active: Potency [2] 12.6 µM | Potency [5] 22.4 µM

NC(N)=NN=C(/C=C/c1ccc([N+](=O)[O-])o1)/C=C/c1ccc([N+](=O)[O-])o1
active: Potency [2] 15.8 µM | Potency [3] 7.08 µM | Potency [5] 12.6 µM | Potency [6] 17.8 µM | Potency [9] 22.4 µM

C[C@H]1O[C@@H](O[C@H]2CC[C@@]3(C)[C@H](CC[C@@H]4[C@@H]3C[C@@H](O)[C@]3(C)[C@@H](C5=CC(=O)OC5)CC[C@]43O)C2)C[C@H](O)[C@@H]1O[C@H]1C[C@H](O)[C@H](O[C@H]2C[C@H](O)[C@H](O[C@@H]3O[C@H](CO)[C@@H](O)[C@H](O)[C@H]3O)[C@@H](C)O2)[C@@H](C)O1
active: Potency [1] 0.355 µM | Potency [2] 1.58 µM | Potency [3] 0.316 µM | Potency [4] 0.282 µM | Potency [5] 0.316 µM | Potency [6] 0.316 µM | Potency [9] 0.316 µM | Potency [10] 0.198 µM

Cc1ccc(O)c([C@H](CCN(C(C)C)C(C)C)c2ccccc2)c1
active: Potency ([7]; tumour line A) 3.98 µM
inactive: Potency [1] | Potency [3] | Potency [4] | Potency [5] | Potency [6] | activity, negative = cell killing [7, 12] -18% | activity, negative = cell killing [7, 11] -1.49%

CCN(CC)CCNc1ccc(CO)c2sc3ccccc3c(=O)c12
active: Potency [1] 35.5 µM | Potency [2] 35.5 µM | Potency [3] 28.2 µM

CCCCCN=C(N)N/N=C/c1c[nH]c2ccc(OC)cc12
active: Potency [6] 35.5 µM
inactive: activity, negative = cell killing [7, 12] -10.3% | activity, negative = cell killing [7, 13] 8.03% | activity, negative = cell killing [7, 11] 9.98% | Potency [9]

CN(C)CCOC(c1ccc(Cl)cc1)c1ccccn1 (stereo unspecified)
active: Potency ([7]; tumour line A) 15.8 µM
inactive: Potency [8] | activity, negative = cell killing [7, 12] -15.3% | activity, negative = cell killing [7, 13] -15.7% | activity, negative = cell killing [7, 11] 3.84% | Potency [9]

CC[C@]12CCCN3CCc4c(n(c5ccccc45)C(=O)C1)[C@@H]32
active: Potency [3] 20 µM | Potency [6] 28.2 µM and 31.6 µM | Potency ([7]; tumour line A) 6.31 µM
inactive: Potency [8] | Potency [2] | activity, negative = cell killing ([7]; at 21.2 µM (top of the series), tumour line B) -16.8% | activity, negative = cell killing ([7]; at 21.2 µM (top of the series), tumour line D) -29.4%

O=C(Nc1ccccc1)OCC(CN1CCCCC1)OC(=O)Nc1ccccc1 (stereo unspecified)
active: Potency ([7]; tumour line A) 11.2 µM | Potency ([7]; tumour line D) 10 µM
inactive: Potency [8] | Potency [3] | Potency [5] | Potency [6] | activity, negative = cell killing ([7]; at 20 µM (top of the series), tumour line C) -1.96% | Potency [9]
